Data from ChEMBL document CHEMBL3988442, “University of Dundee, Small-Polar-MMV Screening Library” (2021).
The campaign covered roughly 48,000 compounds. About 13,000 (27%) showed an effect of 50% or more. Some of the results follow.

Each molecule was assayed on Wolbachia pipientis (assay: Anti-Wolbachia Cell-Based Screen). Details: 5 µM.
Assay type: functional
Set-up: scale not given: in the data most compounds retested in dose-response had high values
In the case of `Cn1cc(NC(=O)Cc2cccs2)c(=O)n(C)c1=O`, the “Percent Effect” value is reported as -7.177%.
`CCC(CO)N(Cc1ccco1)C(=O)c1cccnc1NC` (centres undefined) was tested, and the “Percent Effect” value was -5.429%.
In the case of `Cl.NC(=O)C1CN(c2ccc(F)cc2)CCN1` (centres undefined), the “Percent Effect” value is reported as 113.5%.
With `Cn1ccnc1C1c2nc[nH]c2CCN1Cc1cccnc1` (centres undefined) the “Percent Effect” value was 3.917%.
With `CN(CCc1cccs1)C(=O)Nc1ccc2c(c1)C(=O)N(C)CC2` the “Percent Effect” value was -32.58%.
In the case of `Cc1nc(CN(C)C2CCCN(c3cccnn3)C2)nc2ccccc12` (centres undefined), the “Percent Effect” value is reported as 87.46%.
With `Cc1cn2c(n1)CCC(NC(=O)Cn1cncn1)C2` (centres undefined) the “Percent Effect” value was 119.2%.
With `CCn1cnnc1C1CCN(C(=O)c2cc(F)ccc2OC)CC1` the “Percent Effect” value was 106.7%.
In the case of `Cc1ncsc1CNc1ccn(Cc2ccccc2)n1`, the “Percent Effect” value is reported as -3.966%.
With `CNC(=O)CC1CC2(CCN(Cc3nccs3)CC2)c2ccccc21.O=C(O)C(F)(F)F` (centres undefined) the “Percent Effect” value was -2.085%.
With `Cc1ccc(CN2CCCC(c3nnc(CN4CCCC4)n3C)C2)s1` (centres undefined) the “Percent Effect” value was 10.41%.
With `CSCC(C)(O)CNC(=O)Nc1ccc(C)cc1Br` (centres undefined) the “Percent Effect” value was 7.748%.
In the case of `Cn1cnnc1CN1CCC2(CCCN(C3CCCCC3)C2=O)C1` (centres undefined), the “Percent Effect” value is reported as 111.9%.
With `CCc1nsc(N2CCOC3(CCCC3)C2)n1` the “Percent Effect” value was 2.616%.
For `Cc1nnc(NCC2(c3ccc(Cl)cc3Cl)CCOCC2)c(C#N)c1C`, the “Percent Effect” value was 25.06%.
In the case of `COCC1CCCCN1Cc1nc(-c2ccoc2)oc1C` (centres undefined), the “Percent Effect” value is reported as 2.327%.
`CN1CCN(Cc2cn3c(n2)CN(C(=O)c2ccccn2)CC3)CC1.O=C(O)C(F)(F)F.O=C(O)C(F)(F)F.O=C(O)C(F)(F)F` was tested, and the “Percent Effect” value was 6.364%.
In the case of `Cc1ccc(C(=O)NC2CCN(Cc3noc(CC(C)C)n3)CC2)s1`, the “Percent Effect” value is reported as 3.066%.
In the case of `Cc1ncc(C(=O)NCCNc2ncccn2)s1`, the “Percent Effect” value is reported as 110.1%.
For `NC(c1ccc(F)cc1)c1cccs1` (centres undefined), the “Percent Effect” value was 14.08%.
`CC(Cc1ccc2c(c1)OCO2)c1cn(CCc2c[nH]cn2)nn1` (centres undefined) was tested, and the “Percent Effect” value was -4.802%.
In the case of `O=C(O)C(F)(F)F.O=C(O)C(F)(F)F.c1cc2c(cc1CN1CC[C@H]3[C@H]1CCN3CC1CC1)OCO2`, the “Percent Effect” value is reported as -18.3%.
`COc1ccc(CN2CC(O)CN(C(=O)OCC(C)(C)C)CC2=O)cc1` (centres undefined) was tested, and the “Percent Effect” value was 112.6%.
In the case of `O=C(Cc1cccc(F)c1)N1CCc2ncnc(N3CCCC3)c2CC1`, the “Percent Effect” value is reported as -1.475%.
For `O=C(NCCN1C(=O)CCC1=O)c1nc2ccccc2c(=O)[nH]1`, the “Percent Effect” value was 1.599%.
With `COc1ccc(C(CO)NC(=O)Nc2cccc(F)c2)cc1` (centres undefined) the “Percent Effect” value was -21.51%.
In the case of `COC(=O)c1ccc(OC)c(OC23CCCN(CC2)C3)c1` (centres undefined), the “Percent Effect” value is reported as 94.41%.
With `CC1(c2ccccc2)CCC(=O)N(CC2(N3CCOCC3)CCCC2)C1` (centres undefined) the “Percent Effect” value was -0.1352%.
For `CCN1CCN(CC(O)c2ccc(OC(F)(F)F)cc2)CC1` (centres undefined), the “Percent Effect” value was 1.039%.
For `Cc1ccc(C(C)(O)CNC(=O)c2scnc2C)o1` (centres undefined), the “Percent Effect” value was -6.969%.
With `Cc1ncc(CN2CCN(C(=O)C3CCC3)[C@@H]3CS(=O)(=O)C[C@@H]32)cn1` the “Percent Effect” value was 112.3%.
With `Cn1cc(C(=O)CC2CCCN2C(=O)c2cccc3ncccc23)cn1` (centres undefined) the “Percent Effect” value was 103.8%.
For `CCCS(=O)(=O)N1CCO[C@H]2[C@H](OCc3ccccn3)CC[C@@H]21.O=C(O)C(F)(F)F`, the “Percent Effect” value was -14.38%.
With `Cc1cc(C(=O)N2CCc3c(nc(-c4ccncc4)[nH]c3=O)C2)no1` the “Percent Effect” value was -7.817%.
`O=C(c1nc(Cc2c[nH]c3ccccc23)no1)N1CCCC1` was tested, and the “Percent Effect” value was 91.24%.
`O=C(c1cncc(Br)c1)N1CCCc2c(F)cc(F)cc21` was tested, and the “Percent Effect” value was -4.9%.
With `Cn1cc(CNC2CCc3ncnn3C2)c(-c2ccncc2)n1` (centres undefined) the “Percent Effect” value was 11.86%.
With `CN1CCCC2(CC1)CCN(C(=O)CCc1ccccc1O)CC2` the “Percent Effect” value was -5.541%.
`CC(=O)N1CCC(c2[nH]ncc2S(C)(=O)=O)CC1` was tested, and the “Percent Effect” value was 87.45%.
`CC(C)Oc1ccccc1NC(=O)N1CCC(n2cncn2)CC1` was tested, and the “Percent Effect” value was 90.39%.
`Cc1ccc(-c2n[nH]cc2CNCC2CCS(=O)(=O)C2)o1` (centres undefined) was tested, and the “Percent Effect” value was -39.75%.
With `CC(C)SCc1cccc(NC(=O)NCCc2nnc[nH]2)c1` the “Percent Effect” value was 5.819%.
For `Cc1nc2ccccc2nc1CN1CCCC1Cn1cccn1` (centres undefined), the “Percent Effect” value was 15.41%.
`Cc1cc(C(=O)N2CCCC3(COCCN(c4ccccc4)C3)C2)[nH]n1` (centres undefined) was tested, and the “Percent Effect” value was -3.26%.
For `CC(C)Oc1cccc(CN2CCC(c3n[nH]c4ncccc34)CC2)c1`, the “Percent Effect” value was 89.98%.
With `CNC(=O)c1cccc(CCNc2ccc(C#N)cn2)c1` the “Percent Effect” value was -20.96%.
With `CCc1nnnn1Cc1csc(N(C)C(C)=O)n1` the “Percent Effect” value was 97.38%.
For `Cn1cc2c(n1)C(CNCC1CCOCC1)OCC2.O=C(O)C(F)(F)F.O=C(O)C(F)(F)F` (centres undefined), the “Percent Effect” value was 10.93%.
With `Cc1cnc(C(=O)N2CCCn3c(nc(CN(C)C)cc3=O)C2)cn1.O=C(O)C(F)(F)F` the “Percent Effect” value was -7.099%.
`CCOC(=O)N1CCN(C(=O)C(C)n2ccnc2C(C)C)CC1` (centres undefined) was tested, and the “Percent Effect” value was -18.05%.
In the case of `CCc1ncc(C(=O)N(C)CCc2nc3cc(OC)ccc3[nH]2)cn1`, the “Percent Effect” value is reported as 4.765%.
In the case of `NC(=O)Nc1cccc(C(=O)N(Cc2ccc(F)cc2)C2CC2)c1`, the “Percent Effect” value is reported as -11.54%.
In the case of `CCCOC1CCCN(C(=O)c2ccc(S(N)(=O)=O)cc2)C1` (centres undefined), the “Percent Effect” value is reported as 2.275%.
In the case of `Cc1cc(Br)oc1C(=O)N1CCN(CC(N)=O)CC1`, the “Percent Effect” value is reported as -14.01%.
`Fc1ccc(CN2CCO[C@H]3[C@H](OCC4CC4)CC[C@@H]32)cc1.O=C(O)C(F)(F)F` was tested, and the “Percent Effect” value was 2.778%.
With `Cc1ccc(CNCC2CCN(CCO)CC2)cc1` the “Percent Effect” value was -0.5522%.
`Cn1nc(C(=O)NC2CC2)cc1NC(=O)C1CC1` was tested, and the “Percent Effect” value was -11.77%.
With `Cc1ccc(N2CCC3(CC2)CC(OCC(C)C)C3)nn1.O=C(O)C(F)(F)F` the “Percent Effect” value was -76.25%.
With `CC(O)CN(C)C(=O)Nc1ccn(-c2cccc(C(F)(F)F)c2)n1` (centres undefined) the “Percent Effect” value was -1.587%.
With `Cc1c2ncn(CC(=O)c3ccccc3)c(=O)c2nn1C` the “Percent Effect” value was 11.22%.
`c1ccc(OCCN2CCC(n3cncn3)CC2)cc1` was tested, and the “Percent Effect” value was 93.12%.
`O=C(NCCC(=O)N1CCCCCCC1)c1ccoc1` was tested, and the “Percent Effect” value was 130.7%.
In the case of `O=C(NCC(O)c1cccs1)c1ccco1` (centres undefined), the “Percent Effect” value is reported as -9.342%.
For `CCn1ncc2c1CCCC2NCc1cscn1` (centres undefined), the “Percent Effect” value was -5.451%.
